From ChEMBL document CHEMBL4513216, “Probing the Open Global Health Chemical Diversity Library for Multistage-Active Starting Points for Next-Generation Antimalarials” (ACS Infect Dis, 2020)
The campaign covered roughly 68,000 compounds. About 2,700 (4%) showed an effect of 50% or more. Only a selection was taken, and strong results are over-represented in it overall.

tested on: Plasmodium berghei; assay: Screen against P. berghei liver stage (PbLuc), transformed with Luciferase, at 2uM; assay type: functional, HepG2; details: tested at 2 uM

| SMILES | INHIBITION |
| --- | --- |
| CC(C)(O)CSCCNC(=O)c1cc(F)ccc1F | 35.56% |
| Cn1cc(CN2C[C@@H]3COC[C@]3(CNC(=O)c3ccsc3)C2)cn1 | 9.79% |
| CCS(=O)(=O)c1ccccc1N1CCC(NC(C)=O)CC1 | -0.64% |
| COCCN(CCOC)C(=O)NC1CCCCC1 | -20.08% |
| Cc1cnn(CC2CCCN2CC(=O)N(C)CCC#N)c1 (configuration not stated) | -31.3% |
| COCCN1C[C@H]2CN(C(=O)c3ccc4c(c3)OCO4)CCN2C1=O | -2.66% |
| COc1ccc2c(c1)CN(Cc1ccco1)C(=O)CCN2CC(C)(C)O | -35.52% |
| Cc1cc2c(=O)n3c(nc2s1)CCN(C(=O)c1nn(C)cc1Cl)CC3 | 26.56% |
| CN1CCC(c2cccc(-c3cccc(C(=O)O)c3)n2)CC1 | -14.73% |
| Cc1ncsc1C(=O)N1CCN(CCC(C)C)CC1 | 71.95% |
| CNC(=O)c1cccnc1NCc1ccc(Cn2ccnc2)cc1 | 71.57% |
| CCCc1nc(CN2CCN(C(C)c3nc(C4CC4)no3)CC2)no1 (configuration not stated) | 50.18% |
| NC(=O)NC(=O)C(c1ccccc1)N1CCN(Cc2ccsc2)CC1 (configuration not stated) | 50.3% |
| O=C(c1ccc2nccnc2c1)N1CCN(CCO)[C@@H]2CS(=O)(=O)C[C@@H]21 | 14.82% |
| COc1ccc(C(=O)NC(CC(=O)O)c2cccs2)c(OC)c1 (configuration not stated) | 7.01% |
| COCCN1C[C@H]2CN(Cc3cccc(OC)c3)CCN2C1=O | 36.44% |
| COc1ccnc(N2CCN(C(=O)CN3CCOCC3)CC2)n1 | -19.35% |
| CN(Cc1ccccc1)CC1(O)CCCN(CC(C)(C)C)C1=O (configuration not stated) | 16.64% |
| CCN(C)C(=O)c1cccc(S(=O)(=O)NCCc2csc(N)n2)c1 | 67.22% |
| Cc1oc(NC(=O)C(C)N2CCN(C(C)(C)CO)CC2)c(C#N)c1C (configuration not stated) | 10.1% |
| Cc1nccn1CC1CCCN1S(=O)(=O)Cc1ccccc1 (configuration not stated) | 0.26% |
| CCC(=O)Nc1ccc(C(C)NC(=O)COC)cc1 (configuration not stated) | -64.67% |
| CC1N(C)C(=O)COC12CCN(Cc1nccs1)CC2 (configuration not stated) | -52.93% |
| CC(Cn1cncc1-c1cnn(Cc2ccccc2)c1)N1CCCCC1 (configuration not stated) | -22.72% |
| Cc1oc(C(=O)O)cc1S(=O)(=O)Nc1cccc(-n2nccc2C)c1 | 37.15% |
| CN1CCN(c2ncnc3c2CCN(C(=O)c2cccn2C)CC3)CC1 | -4.99% |

| SMILES | INHIBITION |
| --- | --- |
| CCc1oc(C(=O)NC(C)Cc2cnccn2)cc1CN1CCCC1 (configuration not stated) | 12.11% |
| O=C(CN1CC(c2ccccc2)CC1=O)N1CCC(c2ncc[nH]2)CC1 (configuration not stated) | -63.6% |
| COc1ccc(C(=O)CCc2nc(C3CC3)no2)cc1 | 9.43% |
| O=C(COCC(F)(F)F)NC1CCCc2cc(OC(F)F)ccc21 (configuration not stated) | 60.52% |
| COCCCC(=O)NS(=O)(=O)c1ccc2c(c1)OCCCO2 | 54.85% |
| O=C(NCc1cc[nH]n1)NCC(O)c1ccc(F)c(F)c1 (configuration not stated) | -87.87% |
| Cc1cc(N2Cc3cnn(CCO)c3C2)nc(-c2ccccc2)n1 | 67.53% |
| CCn1c(CC2CCN(C(=O)c3cc(CC(C)C)on3)CC2)n[nH]c1=O | 55.25% |
| CN(CCCNC(=O)c1cccc(OCC(N)=O)c1)CC(F)(F)F | -163.17% |
| CN(C)C(=O)COCc1cncc2c1CCN(Cc1ccccn1)C2 | 41.93% |
| CC(C)(CN1CCC(Cc2ccc(C(=O)O)cc2)C1)N1CCOCC1 (configuration not stated) | 52.01% |
| C=C(C)COc1cccc(C(=O)N(C)C(C)c2ccncn2)c1 (configuration not stated) | 18.88% |
| Cc1ccc(C(=O)N2CCOCC2)cc1NCc1ccsc1 | 21.24% |
| CC(NC(=O)Cc1cccs1)(C(N)=O)c1cccc(Cl)c1 (configuration not stated) | -18.59% |
| CN(C)C(=O)CO[C@@H]1CC[C@H]2[C@H]1OCCN2c1ncc(F)cn1 | 34.89% |
| CCc1oc(C(=O)NC(C)c2ncn[nH]2)cc1CN1CCCC1 (configuration not stated) | 38.24% |
| CC[C@@H](CO)NC(=O)c1coc(COc2ccc3sc(C)nc3c2)n1 | -10.58% |
| Cn1ccc(C(=O)NC2CCC23CCN(C(=O)c2cnccn2)CC3)c1 (configuration not stated) | -3.25% |
| O=C(CC(F)(F)F)Nc1cc(F)ccc1OCC1CCCO1 (configuration not stated) | 56.03% |
| COc1cccc(CC(=O)N2CCC3(CC2)OCCCC3O)c1OC (configuration not stated) | 3.4% |
| CN(CCc1ccccn1)C(=O)c1cccs1 | 24.64% |
| Cn1nc2c(cc1=O)CN(Cc1coc(-c3ccccc3)n1)CC2 | 17.31% |
| O=C(Nc1nncs1)C1CSCN1C(=O)C1CCCC1 (configuration not stated) | -67.78% |
| CN(Cc1ccco1)[C@@H]1CN(Cc2cccnc2)C[C@@H]2CCCO[C@@H]21 | 29.36% |
| COc1cc(CNC(C)c2cccc(Cl)c2)cc(OC)c1OC (configuration not stated) | 27.88% |
| O=C(c1ccncc1)N1CCC2(CC1)C(=O)Nc1ccccc12 | 49.25% |
